Assay outcomes from PubChem BioAssay.
APOBEC3G inh = APOBEC3G DNA deaminase inhibitors, primary screen, biochemical, fluorescence, single-stranded DNA substrate, uHTS | inhibition, % at 20 µM | 330,000 compounds, 0.28% hits | DNA dC->dU-editing enzyme APOBEC-3G (Homo sapiens), Q9HC16 | recombinant A3G, ssDNA deamination FAM/TAMRA fluorescence | AID 493012, 2011;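 active means inhibition of at least 40% at 20 µM, with no more than 30% in the related APOBEC3A deaminase screen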;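 further: plate controls were DMSO wells with A3G for no effect and wells lacking A3G enzyme for full effect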
Target sequence (Q9HC16 whole entry, looked up): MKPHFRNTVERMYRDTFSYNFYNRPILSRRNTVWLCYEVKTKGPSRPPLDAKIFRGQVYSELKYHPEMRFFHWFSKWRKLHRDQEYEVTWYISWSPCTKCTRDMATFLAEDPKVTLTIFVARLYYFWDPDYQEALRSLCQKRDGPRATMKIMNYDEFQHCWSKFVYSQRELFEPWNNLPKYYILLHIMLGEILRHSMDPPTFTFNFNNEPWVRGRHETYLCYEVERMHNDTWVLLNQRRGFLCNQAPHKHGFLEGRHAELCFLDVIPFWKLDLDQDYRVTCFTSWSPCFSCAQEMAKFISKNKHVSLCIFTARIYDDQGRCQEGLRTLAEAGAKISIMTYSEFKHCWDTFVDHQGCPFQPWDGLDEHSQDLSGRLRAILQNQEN
Yeast superoxide = reduction of superoxide in aged yeast, primary screen, HTS. S. cerevisiae aged cells, superoxide DHE fluorescence; hits give low values. superoxide response (% of plate mean), % at 10 µM. 330,000 compounds, 0.18% hits. AID 2690, 2010;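 active means superoxide response under a set limit, about three screen SD below normal, cut at about 65% in these data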;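 further: yeast aged for seven days with compound at 30 °C before DHE staining; 100% = average MFI of all compound-treated wells on the plate with controls excluded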
A3A deaminase = APOBEC3A ssDNA deaminase inhibitors, primary screen, selectivity assay for APOBEC3G inhibitor project, biochemical, FAM/TAMRA oligo cleavage fluorescence. recombinant A3A, FAM/TAMRA ssDNA deamination fluorescence. inhibition, % at 20 µM. AID 493011, 2011. 330,000 compounds, 0.41% hits;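 active means at least 40% inhibition at 20 µM here, with at most 30% in a related deaminase screen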;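 further: plate controls were A3A with DMSO for no effect and wells lacking A3A enzyme for full effect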
Target sequence (P31941 whole entry, looked up): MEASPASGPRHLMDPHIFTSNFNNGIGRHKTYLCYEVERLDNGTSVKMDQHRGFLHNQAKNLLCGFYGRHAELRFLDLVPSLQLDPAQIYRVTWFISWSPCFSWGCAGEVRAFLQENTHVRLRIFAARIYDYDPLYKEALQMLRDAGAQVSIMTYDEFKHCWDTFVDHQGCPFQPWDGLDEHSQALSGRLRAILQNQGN
M18AAP inhibitor = PfM18AAP inhibitors, malaria aminopeptidase, primary screen, biochemical, QFRET, recombinant enzyme | M18 aspartyl aminopeptidase (Plasmodium falciparum 3D7) | H-Glu-NHMec fluorogenic cleavage | 290,000 compounds, 1.2% hits | inhibition, % at 7.35 µM;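 active means inhibition above the campaign mean inhibition over all tested compounds plus 3 SD, cut at about 28% in these data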;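 further: 0% = plate median of test compound wells and 100% = 2 mM ZnCl2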
PfG6PD inh = PfG6PD enzyme inhibitors, primary screen, biochemical, fluorescence intensity, uHTS | glucose-6-phosphate dehydrogenase-6-phosphogluconolactonase (Plasmodium falciparum 3D7) | PfGluPho enzyme, NADPH resazurin-diaphorase fluorescence | inhibition, % at 20 µM | 350,000 compounds, 0.78% hits | AID 504690, 2011;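 active means inhibition reaching at least a set limit at 20 µM in the primary screen, cut at about 59% in these data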;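 further: 0% = DMSO wells with substrate and 100% = DMSO wells lacking glucose-6-phosphate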
A3A conf = APOBEC3A deaminase inhibitors, retest, confirmation, selectivity assay for APOBEC3G inhibitor project, biochemical, single concentration, fluorescence readout; inhibition, % at 20 µM; 1,400 compounds, 63% hits; AID 493151, 2011; shares compounds with A3A deaminase; recombinant A3A, ssDNA deaminase UDG fluorescence assay;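 active means inhibition reaching a set limit, 80% of the first screen's cutoff, at 20 µM in any replicate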;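 further: plate controls were DMSO wells with A3A for no effect and wells lacking A3A enzyme for full effect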
UDG ctr A3A = E. coli UDG inhibitors, confirmation, counter-screen for APOBEC3A inhibitor project, biochemical, single concentration, fluorescence, FAM/TAMRA oligo; inhibition, % at 20 µM; 1,000 tested, under 10 active; shares compounds with A3A deaminase; UDG counterscreen, FAM/TAMRA uracil oligo fluorescence; call rule not given here
Starred values were filed as active, the others as inactive. In the library only some 2.4% were active in any assay of this set; here they are far more common.

What do the screens show for `COc1cccc(-c2nnn(CC(C)=O)n2)c1`?
APOBEC3G inh: -0.2; Yeast superoxide: 87.8; A3A deaminase: 53.2*; M18AAP inhibitor: -2.0; PfG6PD inh: -2.6; A3A conf: -6.7; UDG ctr A3A: -0.4

What do the screens show for `O=[N+]([O-])c1ccc(C(O)C[n+]2ccccc2)cc1` (stereo unspecified)?
APOBEC3G inh: 18.7; Yeast superoxide: 104.1; A3A deaminase: 91.5*; M18AAP inhibitor: -1.7; PfG6PD inh: 2.3; A3A conf: 70.7*; UDG ctr A3A: -2.3

How did CCCC(=O)Nc1nnc(SCC(=O)Nc2ccc(OCC)cc2)s1 do in these assays?
PfG6PD inh: -13.7

What do the screens show for `CCCCc1ccc(NC(=O)Nc2c(C)n(C)n(-c3ccccc3)c2=O)cc1`?
APOBEC3G inh: -3.4; Yeast superoxide: 117.7; A3A deaminase: 62.2*; M18AAP inhibitor: -1.7; PfG6PD inh: -1.9; A3A conf: -8.9; UDG ctr A3A: 2.0

How did Nc1nc(N)nc(-c2cc(O)ccc2O)n1 do in these assays?
APOBEC3G inh: -6.7; Yeast superoxide: 117.5; A3A deaminase: -5.5; PfG6PD inh: 11.2

What do the screens show for `CCCCn1c(N)c(N(CC)C(=O)c2ccc(Cl)c([N+](=O)[O-])c2)c(=O)[nH]c1=O`?
APOBEC3G inh: 1.9; Yeast superoxide: 123.7; A3A deaminase: 49.7*; M18AAP inhibitor: 0.6; PfG6PD inh: -18.2; A3A conf: 28.5

Results for CCOC(=O)c1c(NC(=O)CSc2n[nH]c(CNc3ccccc3)n2)sc(C)c1C ?
APOBEC3G inh: -1.0; Yeast superoxide: 105.8; A3A deaminase: 2.9; M18AAP inhibitor: 1.1; PfG6PD inh: -16.9

What do the screens show for `O=C(CCNS(=O)(=O)c1ccc2nsnc2c1)N1CCN(c2ccncc2)CC1`?
APOBEC3G inh: -5.0; Yeast superoxide: 83.8; A3A deaminase: 64.4*; PfG6PD inh: -10.0; A3A conf: -4.8; UDG ctr A3A: -1.7

How did Cc1cccc(Nc2nn3c(=O)c4ccccc4nc3s2)c1 do in these assays?
APOBEC3G inh: 8.2; Yeast superoxide: 108.3; A3A deaminase: 46.4*; M18AAP inhibitor: -1.2; PfG6PD inh: -18.3; A3A conf: 22.4*; UDG ctr A3A: 1.4

Results for COC(=O)C1=C(C)N(Cc2ccccc2)C(=NCc2ccc(OC)cc2)N[C@H]1c1ccccc1 ?
APOBEC3G inh: 10.6; Yeast superoxide: 88.9; A3A deaminase: 44.6*; PfG6PD inh: -2.4; A3A conf: 58.6*; UDG ctr A3A: -2.4

What do the screens show for `O=C(O)C(C=C(Cl)Cl)N1CCOCC1` (stereo unspecified)?
PfG6PD inh: 0.2

How did COc1ccccc1Oc1ccc(S(=O)(=O)N2CCCCC2)cc1NC(=O)CCNC(C)=O do in these assays?
APOBEC3G inh: 25.6; Yeast superoxide: 100.1; A3A deaminase: 58.3*; M18AAP inhibitor: 12.9; PfG6PD inh: 9.4; A3A conf: 1.9

What do the screens show for `CCc1ccc(C(=O)COC(=O)C2CCN(c3ccc(C(F)(F)F)cn3)CC2)cc1`?
APOBEC3G inh: -9.1; Yeast superoxide: 102.1; A3A deaminase: 1.0; PfG6PD inh: 10.2

Results for Cc1cccc(CC(=O)NCC2CCCCC2)c1 ?
APOBEC3G inh: -4.8; Yeast superoxide: 103.0; A3A deaminase: 4.1; M18AAP inhibitor: -6.0; PfG6PD inh: -6.8

Results for CCCn1c(/C=C/c2cc[n+](C)cc2)nc2ccccc21 ?
APOBEC3G inh: 18.5; Yeast superoxide: 93.5; A3A deaminase: 57.2*; M18AAP inhibitor: 7.3; PfG6PD inh: 2.9; A3A conf: 62.3*

How did N#Cc1ccsc1NC(=O)CN1CCN(c2ccccc2)CC1 do in these assays?
APOBEC3G inh: -7.0; Yeast superoxide: 96.3; A3A deaminase: -3.2; M18AAP inhibitor: 3.2; PfG6PD inh: 14.6

What do the screens show for `CC1CCCC(NC(=O)COC(=O)c2ccc3ncsc3c2)C1C` (stereo unspecified)?
APOBEC3G inh: -7.0; Yeast superoxide: 98.1; A3A deaminase: -0.7; PfG6PD inh: -9.1

What do the screens show for `CCN1Cc2cc(OC)ccc2-c2ccccc2S1(=O)=O`?
APOBEC3G inh: 5.8; Yeast superoxide: 123.5; A3A deaminase: 2.3; PfG6PD inh: 16.1

Results for CCCCOC(=O)Nc1ccc(S(=O)(=O)Nc2cc(C)nc(C)n2)cc1 ?
APOBEC3G inh: -6.9; Yeast superoxide: 97.3; A3A deaminase: -1.4; M18AAP inhibitor: -7.1; PfG6PD inh: -9.3

Results for COC(=O)c1ccccc1NC(=O)c1cc[n+](C)cc1 ?
APOBEC3G inh: 19.0; Yeast superoxide: 107.7; A3A deaminase: 76.9*; PfG6PD inh: -16.0; A3A conf: 56.5*; UDG ctr A3A: -2.4

Results for CC1(C#CC[N+]2(C)CCCCC2)CCC2C(O1)c1ccccc1OC2(C)C (stereo unspecified) ?
APOBEC3G inh: 21.3; Yeast superoxide: 88.0; A3A deaminase: 74.7*; M18AAP inhibitor: -1.4; PfG6PD inh: 2.1; A3A conf: 60.8*; UDG ctr A3A: 1.4

What do the screens show for `COc1ccccc1NC(=O)c1cc[n+](C)cc1`?
APOBEC3G inh: 10.4; Yeast superoxide: 98.4; A3A deaminase: 86.4*; M18AAP inhibitor: -2.6; PfG6PD inh: -0.9; A3A conf: 63.9*; UDG ctr A3A: 2.5

How did C=CCn1c(CCCNC(=O)CCC)nc2ccccc21 do in these assays?
APOBEC3G inh: -0.7; Yeast superoxide: 90.3; A3A deaminase: 47.3*; M18AAP inhibitor: -7.7; PfG6PD inh: 4.0; A3A conf: -3.3; UDG ctr A3A: -0.2

What do the screens show for `O=C(Cc1ccccc1)Nc1cccc([N+](=O)[O-])c1`?
APOBEC3G inh: -2.6; Yeast superoxide: 95.4; A3A deaminase: -1.7; M18AAP inhibitor: -16.9; PfG6PD inh: 7.4

How did CCOC(=O)c1ccc(NC(=O)CSc2nc(C)cc(=O)[nH]2)cc1 do in these assays?
APOBEC3G inh: 15.0; Yeast superoxide: 94.9; A3A deaminase: 45.8*; M18AAP inhibitor: -9.1; PfG6PD inh: -13.2; A3A conf: 66.3*; UDG ctr A3A: 4.4
